# Tau ThT inhib – inhibitors of human tau fibril formation, thioflavin T binding; P10636; recombinant tau K18 P301L, heparin-induced fibrillization, ThT fluorescence; Potency, µM (titrated, usually from 57.4 µM), for inactives: top-dose activity, negative = inhibition, most hits filed as inhibitors; 270,000 tested, 2.1% active; AID 1460; note: % is set by controls: 0 for no effect and ±100 for the full control effect; nearly all actives have a fitted effect of over 55% in size
# Target sequence (P10636 561-689 P618L limits assumed): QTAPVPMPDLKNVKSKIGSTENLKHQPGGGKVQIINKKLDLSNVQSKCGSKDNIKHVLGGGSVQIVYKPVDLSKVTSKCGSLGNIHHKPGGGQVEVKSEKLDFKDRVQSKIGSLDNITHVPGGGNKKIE
#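 Heparin-induced (20 uM) aggregation of recombinant human K18 P301L tau, 15 uM unlabeled with 0.24 uM labeled, pH 7 acetate buffer, 6 hr at 37 C with compound. Fibrils quantified by 30 uM ThT fluorescence after 1 hr ambient incubation.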
# Tau fibril FP – blocks human tau fibril formation measured by polarization; P10636; K18 P301L tau heparin fibrillization, Alexa594 FP, 6 h; Potency, µM (doses to about 57.7 µM), for inactives: top-dose activity, negative = inhibition, actives largely listed as inhibitors; 280,000 tested, 0.39% active; AID 1468; note: % is set by controls: 0 for no effect and ±100 for the full control effect; nearly all actives have a fitted effect of over 55% in size
#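 K18 P301L tau (15 uM unlabeled/0.24 uM Alexa 594-labeled, final) + compound + heparin 20 uM final; 100 mM NaOAc pH 7; 6 hr 37 C; ThT 30 uM final added, 1 hr RT; FP ex 555/em 632 nm.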
# HTT aggregate – inhibitors of mutant huntingtin aggregate formation in PC12 cells; PC12 HttQ103-GFP aggregates, Acumen cytometry, 40 h; Potency, µM (titrated, usually from 46.1 µM), without a hit: top-dose activity change, negative = inhibition, most hits filed as inhibitors; 220,000 tested, 1.1% active; note: % is set by controls: 0 for no effect and ±100 for the full control effect; nearly all actives have a fitted effect of over 60% in size
#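 Using laser scanning cytometry, GFP-positive aggregates were counted after lysis of PC12 cells induced with 100 nM tebufenozide to express HTT exon 1 Q103–GFP. Compounds were tested in titration.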
# HTT cytoprotect – protects HTT-Q103 PC12 cells, measured by ATP; Potency, µM (doses to about 56.4 µM), for inactives: cytoprotection (ATP increase), actives largely listed as activators; AID 1471; 230,000 tested, 0.14% active; PC12 HTT-Q103 induced, cytoprotection, ATP luminescence, 40 h; note: % of control where 0% means no effect; nearly all actives have a fitted effect of over 45% in size
#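 Compounds added alongside 100 nM tebufenozide, which induces toxic Q103 huntingtin exon 1-GFP in stable PC12 cells; surviving cells quantified by luminescent ATP measurement. Medium: phenol red-free DMEM, 5% equine and 5% calf serum.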
# Tau fluor counter – counter-screen for tau fibril formation inhibitors; tau K18 P301L Alexa594 fluorescence, heparin fibrillization; Potency, µM (highest dose often 57.7 µM), for inactives: at the highest dose activity change, negative = decrease; 280,000 tested, 0.93% active; AID 1463; note: % is set by controls: 0 for no effect and ±100 for the full control effect; nearly all actives have a fitted effect of over 55% in size
#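 Human tau K18 P301L (15 uM unlabeled, 0.24 uM Alexa 594-labeled) in 100 mM sodium acetate pH 7 with 20 uM heparin, 6 hr at 37 C. ThT 30 uM added, 1 hr ambient; Alexa 594 FP and total fluorescence read at 555/632 nm.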
# * hit, by the source's call; ? = inconclusive; · = no result shown; [ ] = remark or other dose. Compounds with a hit are over-represented: about 3.7% of the library has one in this group of screens. Calls come from the whole dose curve; as a rule, active = well fitted curve in the direction sought with a large enough effect; inconclusive = small, poorly fitted or top-dose-only effect, or another doubt; inactive = no such curve, though single readings can be large; an effect the other way counts as inactive or inconclusive. Potency is the fitted concentration of half-maximal effect.
SMILES,Tau ThT inhib,Tau fibril FP,HTT aggregate,HTT cytoprotect,Tau fluor counter
COc1ccc(N2C(=O)C(Cl)=C(N3CCN(Cc4ccccc4)CC3)C2=O)cc1,25µM*,28µM*,2%,-8%[0.074 µM],-30%
O=[As](O)(O)c1ccc(NCc2ccccc2)cc1,·,·,·,4%[10 µM],·
CCOP(=S)(OCC)Oc1ccc([N+](=O)[O-])cc1,·,·,·,12%,·
Cc1ccc(N)c(C(=O)c2ccc(Br)cc2)c1,?,0%,7.1µM*,-25%,?
O=C(Cc1cc(=O)[nH][nH]1)N/N=C/c1cccc2ccccc12,3.2µM*,?,-6%,-12%,?
O=c1cccc2n1C[C@@H]1C[C@H]2CN2CCCC[C@H]12,·,·,·,-64%,·
C=C1C(=O)O[C@H]2C[C@@H](C)[C@@H]3C=CC(=O)[C@@]3(C)C[C@H]12,18µM*,?,?,43%[10 µM],-9%
CN[C@H]1[C@H](C)O[C@@H](O[C@@H]2C/C=C(/C)C/C(C)=C\C=C/CC[C@@H](C)CNC(=O)/C=C\C=C/[C@H]2C)C[C@@H]1O,·,·,·,-88%[10 µM],·
C=C1C(=O)O[C@@H]2C[C@@H](C)[C@@H]3C4OC4C(=O)[C@@]3(C)[C@@H](O)[C@H]12 (stereo partly specified),13µM*,7.9µM*,?,37%[10 µM],-10%
COC(=O)C[C@](O)(CCCC(C)(C)O)C(=O)O[C@@H]1C(OC)=C[C@]23CCCN2CCc2cc4c(cc2[C@H]13)OCO4,-5%,0%,0.16µM*,-82%,-4%
